The record followed here is PubChem BioAssay (NCI).

The panel holds about 83,000 compounds, 20% with a hit somewhere; the sample as a whole holds those more often.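 Testing used 96-well plates and a 48-hour single-concentration exposure. Example: -40 means 40% of the starting cells died.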 Active and inactive are the calls of the source.

This assay has as its system OVCAR-8 ovarian. As to the kind of experiment: NCI-60 one-dose screen, 48 h (100 = growth as untreated, 0 = no growth, -100 = all killed). Particulars: 10 µM unless noted. As to the method: Growth inhibition of the OVCAR-8 human tumor cell line is measured as a screen for anti-cancer activity. Cells are grown in 96 well plates and exposed to the test compound for 48 hours. Compounds are tested at a single concentration, which is 10^-5 M for most compounds. The reported endpoint is percent growth (GI% or GIPRCNT), where numbers from 0 - 100% represent growth inhibition, and numbers from -100% - 0 represent cell death. For example, a value of 40 represents 60% growth inhibition. A value of 0 means no net growth occurred over the course of the experiment. A value of -40 indicates 40% of cells at the beginning of the experiment died by the end of the experiment. A value of -100 means all cells are dead at the end of the experiment.
NCI-60 Human Tumor Cell Lines Screen was performed using the standard one-dose NCI protocol, which is described in more detail at https://dtp.cancer.gov/discovery_development/nci-60/default.htm.
Compounds with GIPRCNT values below 10 were considered active. Activity score was based on GIPRCNT using the following formula: […]
Score is 0 for GIPRCNT values of 100 or above, 50 for GIPRCNT values of 0, and 100 for GIPRCNT values of -100.
In the case of `CO[C@H]1CC(O[C@@H]2/C(C)=C/C[C@@H]3C[C@@H](C[C@]4(CC[C@H](C)[C@@H](C5CCCCC5)O4)O3)OC(=O)[C@@H]3C=C(C)/C(=N/O)[C@H]4OC/C(=C\C=C\[C@@H]2C)[C@]43O)O[C@@H](C)C1O` (stereo not given in full), the growth was -51.3% (active).

For `NC(N)=NN=c1c(=O)c2ccccc2c1=O`, the growth is 81.5% (inactive).

Regarding `Cc1c(C(N)=O)sc2ncn(CC(=O)Nc3ccc(Cl)cc3)c(=O)c12`, the growth is 105% (inactive).

With `C=Cc1nn2c(CCC(=O)c3nc4ccccc4[nH]3)nnc2s1`, the growth was 108% (inactive).

As to `CN(CC(=O)N(Cc1ccc(C2CCCCC2)cc1)c1ccc(C(=O)O)cc1)S(=O)(=O)c1c(F)c(F)c(F)c(F)c1F`, the growth was 6.02% (active).

Take `O=C(CSCC(=O)N/N=C/c1ccccc1O)N/N=C\c1ccccc1O`: the growth is 28.3% (inactive).

For `Cc1cc2c(cc1[N+](=O)[O-])NC(CNC(C)C)CC2` (stereo not given), the growth is 115% (inactive).

In the case of `CSc1ncc2ncn(C3OC(CO)C(O)C3O)c2n1` (stereo not given), the growth was 138% (inactive).

For the compound `Cc1cc(NC(=O)Nc2cc(Cl)ccc2C)no1`, the growth is 110% (inactive).

In the case of `OCc1nnn(-c2ccccc2)c1CO`, the growth is 109% (inactive).

Regarding `OC(Cc1cccnc1)c1ccccc1` (stereo not given), the growth is 96.5% (inactive).

For `COc1ccc(/C=C(\C#N)c2ccccc2)cc1`, the growth is 92% (inactive).

With `CCCCCCCCCCC[C@@H](C[C@H]1OC(=O)[C@H]1CCCCCC)OC(=O)[C@@H](CC(C)C)NC=O`, the growth is 62.9% (inactive).

Take `CCCCN(CCCC)CCCOC(=O)c1ccc(N)cc1`: the growth was 73% (inactive).

Consider `CSc1nnc(C2=CC(=O)c3ccccc3C2=O)n1-c1ccccc1`, for which the growth is 94.6% (inactive).

On to `CC[C@@H]1OC(=O)[C@H](C)[C@@H](O[C@H]2C[C@@](C)(OC)[C@@H](O)[C@H](C)O2)[C@H](C)[C@@H](O[C@@H]2O[C@H](C)C[C@H](N(C)C)[C@H]2O)[C@](C)(O)C[C@@H](C)[C@@H]2N[C@@H](COCCOC)O[C@H]([C@H]2C)[C@]1(C)O`, for which the growth was 102% (inactive).

In the case of `c1ccc(N2CCN(c3nncc4ccccc34)CC2)nc1`, the growth is 97.8% (inactive).

For `COC1=CC(c2ccc[nH]2)=N/C1=C\c1[nH]c(C)c(C(=O)CCC(=O)Oc2ccc3c(c2)CCC2C3CC[C@]3(C)C(=O)CC[C@@H]23)c1C` (stereo not given in full), the growth was 80.8% (inactive).

As for `O=C(c1nn(-c2ccc(Cl)cc2)cc1O)n1nc(C(F)(F)F)cc1-c1ccccc1`, the growth is 22.9% (inactive).

`COc1cc(/C=C/C(=O)Nc2ccc3c(c2)/C(=C\c2cccn2C)C(=O)N3)cc(OC)c1OC`: the growth is 37% (inactive).

Turning to `CCCOc1ccc2c(c1)CC[C@@H]1[C@@H]2CC[C@@]2(C)[C@H]1CC[C@]2(C)O`, the growth is 74% (inactive).

With `COC(=O)[C@]12CC[C@@H](C)[C@H](C)[C@@H]1C1=CC[C@@H]3[C@@]4(C)C[C@@H](OC(=O)c5ccco5)[C@H](O)[C@@](C)(CO)[C@@H]4[C@H](O)C[C@@]3(C)[C@]1(C)CC2`, the growth was -76.1% (active).

In the case of `Cn1cc(-c2csc(-c3c[nH]c4ncccc34)n2)c2cc(F)cnc21`, the growth is 77.5% (inactive).

On to `CO[C@H]1/C=C/O[C@@]2(C)Oc3c(C)c(O)c4c(O)c(c(/C=N/N5CCN(C)CC5)c(O)c4c3C2=O)NC(=O)/C(C)=C\C=C\C(C)[C@H](O)[C@@H](C)[C@@H](O)[C@@H](C)[C@@H](OC(C)=O)[C@@H]1C` (stereo not given in full), for which the growth was 100% (inactive).

Take `S=C1SCN(Cc2ccccc2)CN1Cc1ccco1`: the growth is 89.1% (inactive).

`CNc1ccc(CSc2ccc(Cl)cc2)cc1`: the growth was 103% (inactive).

With `C[N+]1(CCc2ccccc2)CCC(CCC2CC[N+](C)(CCc3ccccc3)CC2)CC1` (stereo not given), the growth is 97% (inactive).

For the compound `NC(N)=N/N=C(/c1ccccc1)c1ccc(Cl)cc1`, the growth was 103% (inactive).

Consider `COc1cccc(C2C(C#N)=C(N)Oc3cc(OC)ccc32)c1` (stereo not given), for which the growth is 3.88% (active).

In the case of `C=CCOc1ccc2c(c1)CC[C@@H]1[C@@H]2CC[C@@]2(C)[C@H]1CC[C@]2(C)O`, the growth was 66.4% (inactive).

Turning to `Clc1ccc(-c2nc(-c3cccs3)no2)c(Cl)c1`, the growth was 97.1% (inactive).

Turning to `Nc1nc(SCc2ccccc2Cl)c(-c2ccccc2)c(SCc2ccccc2Cl)n1`, the growth is 98.4% (inactive).

For the compound `O=C1C(=O)c2ccc(Br)cc2-c2cc(Br)ccc21`, the growth was -1.14% (active).

Consider `O=C(O)c1ccccc1C(=O)OC1CCCC2CCCC21` (stereo not given), for which the growth was 106% (inactive).

`COc1ccc2nc3cc(Cl)ccc3c(Nc3cc(C(C)C)c(O)cc3C)c2c1`: the growth was 50.4% (inactive).

For the compound `Cc1nc2c(O)cccc2cc1CO`, the growth was 120% (inactive).

As for `C/C(=C\CCc1ccsc1)CC/C=C(\C)CCCN1CCC(CO)CC1`, the growth is 62.8% (inactive).

As for `COc1cc2c(cc1OCCCCCn1c(-c3ccc(OCc4ccccc4)cc3)nc3cc(N4CCOCC4)ccc31)N=C[C@@H]1CCCN1C2=O`, the growth was 21.2% (inactive).

`O=Nc1ccc(O)c(=O)cc1`: the growth is 43.8% (inactive).

With `N#Cc1cccc(/C=C(/C(=O)c2ccccc2)c2ccccc2)c1`, the growth is 20.4% (inactive).
